Experimental data: PubChem BioAssay (Tox21)
Results filed as inconclusive are left out. Values without a mark were called inactive. Calls of active or inactive are those of the source. The call rests on the fitted dose curve; in most records, active means well fitted inhibition curve with a large enough effect in the repeat runs; inconclusive means weak or mixed curves; inactive means no such curve, though single readings can be large or run the other way.

molecular target: Cytochrome P450 3A4 (Homo sapiens) (UniProt P08684); assay: Cytochrome P450 Family 3 Subfamily A Member 4 (CYP3A4) small molecule antagonists: luciferase reporter qHTS assay (AID 1671201); conditions: P450-Glo CYP3A4 enzyme, luciferin luminescence, 1 h; series mostly up to 115 µM; activity change, negative = inhibition: at the top concentration; further: nearly all actives have a fitted effect of over 50% in size
Description: National Center for Advancing Translational Sciences [NCATS]
U.S. Environmental Protection Agency [EPA]
National Institutes of Environmental Health Sciences [NIEHS]
National Toxicology Program [NTP]
U.S. Food and Drug Administration [FDA]
Cytochrome P450 (CYP) enzymes are membrane-bound hemeproteins that play a key role in metabolism of drugs and xenobiotics. Evaluation of the effect of chemicals on CYP isozymes is useful to minimize the adverse drug reactions and toxicities in drug development process. Tox21 chemicals were tested for their effect on CYP enzyme activities by using P450-Glo (TM) screening systems (Promega Corporation, Madison, WI). These systems provide a luminescent method containing proluciferin substrates and are converted to luciferin products by CYP isozymes. The luciferin products formed are detected with a luciferin detection reagent, and the amount of light produced is proportional to CYP activity. P450-Glo (TM) CYP3A4 screening system (Catalog. No. V9910) was used to detect the compounds that interfere in CYP3A4 activity. The positive control compound used for CYP3A4 assay is ketoconazole (Sigma-Aldrich, St. Louis, MO).
Tox21 Assay Protocol Summary:
Two ul of enzyme-substrate mix was dispensed into medium binding white/solid 1536-well plates (Greiner Bio-One North America Inc., Monroe, NC) using a BioRaptr Flying Reagent Dispenser (FRD, Beckman Coulter, Brea, CA). Compounds dissolved in DMSO and positive control (ketoconazole) were transferred to the assay plates at 23 nl using a Pintool station (Wako, San Diego, CA). The assay plates were incubated at room temperature for 10 min. Then 2 ul of NADPH regeneration solution was added to each well of the assay plates using an FRD and incubated at room temperature for 1 h. The reaction was stopped by adding 4 ul of detection reagent using an FRD and after 20 min incubation at room temperature the luminescence signal was measured using a ViewLux plate reader (Perkin Elmer, Shelton, CT). Data were expressed as relative luminescence units.
On the % scale 0 is the no-effect control and ±100 the full control effect; potency means the concentration at half of the fitted maximal effect.

Chain of Cytochrome P450 3A4 (Homo sapiens) (P08684 whole entry, looked up): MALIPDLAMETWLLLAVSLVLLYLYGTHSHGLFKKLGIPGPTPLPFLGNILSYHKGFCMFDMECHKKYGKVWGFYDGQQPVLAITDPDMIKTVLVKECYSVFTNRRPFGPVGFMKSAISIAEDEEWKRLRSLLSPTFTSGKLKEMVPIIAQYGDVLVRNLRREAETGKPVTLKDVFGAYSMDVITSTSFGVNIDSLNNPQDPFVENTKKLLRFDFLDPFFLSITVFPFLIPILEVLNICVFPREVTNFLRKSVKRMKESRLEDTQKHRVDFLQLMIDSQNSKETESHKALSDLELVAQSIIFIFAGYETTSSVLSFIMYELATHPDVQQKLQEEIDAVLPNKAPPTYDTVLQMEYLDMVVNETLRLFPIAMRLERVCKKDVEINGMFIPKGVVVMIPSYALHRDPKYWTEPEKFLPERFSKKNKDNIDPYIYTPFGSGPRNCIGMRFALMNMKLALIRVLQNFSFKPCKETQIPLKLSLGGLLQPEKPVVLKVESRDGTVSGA

Row | Structure (SMILES) | Potency | activity change, negative = inhibition
1 | Cc1cc(O)ccc1N | 11.3 µM (active) | 
2 | SC1CCCC1 |  | 0.411%
3 | CC1=CC(=O)/C(=C(/C)O)C(=O)O1 |  | -19.6%
4 | CCN1CCC[C@H]1CNC(=O)c1c(OC)ccc(Br)c1OC |  | -23.4% [at 52.9 µM]
5 | Cn1sccc1=O | inactive | 
6 | CC(=O)/C(C)=C/C1C(C)=CCCC1(C)C (stereo not given) |  | 1.37%
7 | CCN(CC)CCOc1ccc2c(c1)C(=O)c1cc(OCCN(CC)CC)ccc1-2 |  | -1.81% [at 52.9 µM]
8 | CN1CCC(=C2c3ccccc3C=Cc3ccccc32)CC1 |  | 40.2% [at 52.9 µM]
9 | CNS(=O)(=O)Cc1ccc2[nH]cc(CCN(C)C)c2c1 |  | 8.69% [at 52.9 µM]
10 | Nc1cnn([C@@H]2O[C@H](CO)[C@@H](O)[C@H]2O)c(=O)n1 |  | 12%
11 | C=Cc1c(C)c2cc3[nH]c(cc4nc(cc5nc(cc1[nH]2)C(C)=C5CCC(=O)O)C(CCC(=O)O)=C4C)c(C)c3C=C |  | 2.94% [at 52.9 µM]
12 | OCC1CC2CC1C1CCC(CO)C21 (stereo not given) |  | -0.545%
13 | O=CNc1ccccc1 |  | 2.49%
14 | CC(C)(C)c1cc(CO)cc(C(C)(C)C)c1O | 36.3 µM (active) | 
15 | ClC(Cl)(Cl)c1ccc(C(Cl)(Cl)Cl)cc1 |  | 63.4%
16 | CC(C)(Oc1ccc(Cl)cc1)C(=O)OCCCOC(=O)C(C)(C)Oc1ccc(Cl)cc1 |  | 24.5% [at 52.9 µM]
17 | Nc1nc(N)c2nc(CNc3ccc(C(=O)N[C@@H](CCC(=O)O)C(=O)O)cc3)cnc2n1 |  | 0.543%
18 | CCCCCCCC/C=C\CCCCCCCC(N)=O |  | 2.63%
19 | CC(=O)N(O)CCCCCNC(=O)CCC(=O)N(O)CCCCCNC(=O)CCC(=O)N(O)CCCCCN |  | -17.1% [at 52.9 µM]
20 | CCCCCCCCC(CO)CCCCCC (stereo not given) |  | 22.3%

Row | Structure (SMILES) | Potency | activity change, negative = inhibition
21 | O=c1c2ccccc2nnn1CCl | 11.2 µM (active) | 
22 | Cc1ccc(C(N)=O)cc1N |  | -9.49%
23 | CC(O)C1CCCCC1 (stereo not given) |  | 3.5%
24 | CCCCCCCCCC=O |  | 30.3%
25 | Oc1ccc(Sc2ccc(O)cc2)cc1 | 37.3 µM (active) | 
26 | CC(C)c1ccc2c(C(C)C)cc(C(C)C)c(S(=O)(=O)O)c2c1 |  | 26.4%
27 | S=C(S)NCCNC(=S)S |  | -10.1%
28 | COCCCCCCCCOCCC[Si](C)(O[Si](C)(C)C)O[Si](C)(C)C | 3.56 µM (active) | 
29 | CCCCC(CC)COCCCN (stereo not given) | 9.92 µM (active) | 
30 | NC(N)=N/N=C/c1c(Cl)cccc1Cl |  | 14.2% [at 52.9 µM]
31 | COc1ccccc1OC(=O)Oc1ccccc1OC |  | 1.34% [at 52.9 µM]
32 | CCCCCCOC(=O)CCC |  | 4.67%
33 | CC(=O)/C=C/C1C(C)=CCCC1(C)C (stereo not given) |  | 11.1%
34 | O=C(NS(=O)(=O)/C=C/c1cccs1)c1ccc(F)cc1Br |  | 2.51%
35 | Cn1c(=O)c2c(ncn2CC(O)CO)n(C)c1=O (stereo not given) |  | 6.07% [at 52.9 µM]
36 | O=C(/C=C/c1ccc(O)c(O)c1)O[C@@H]1C[C@](O)(C(=O)O)C[C@@H](O)[C@H]1O |  | 4.13%
37 | Nc1ccc(C(=O)Nc2ccccc2N)cc1 |  | -8.91% [at 52.9 µM]
38 | CCCCCCCCCCCCCCCCCBr |  | 1.19% [at 23.6 µM]
39 | CCCCCCCCCCCCC(=O)O |  | 61.2%
40 | O=C(O)C1CCC(C(=O)O)CC1 (stereo not given) |  | 7.36%
